Drawing on PubChem BioAssay (NCATS), this text covers Potency for ten molecules.

Each structure is given as a SMILES string. Results filed as inconclusive are left out. Calls of active or inactive are those of the source. Calls come from the whole dose curve; as a rule, active = well fitted curve in the direction sought with a large enough effect; inconclusive = small, poorly fitted or top-dose-only effect, or another doubt; inactive = no such curve, though single readings can be large; an effect the other way counts as inactive or inconclusive.

Experiment [1] in a line: Quantitative High-Throughput drug screen in 47 multiple myeloma cell lines against the NCATS MIPE library collection: Karpas620_DSMZ cell viability assay (AID 1918959). Note: nearly all actives have a fitted effect of over 30% in size. Note: potency is the fitted concentration of half-maximal effect. In a few lines:
(§1)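 qHTS of the MIPE 4.0 collection: 500 myeloma cells/well, 48 h drug exposure at 37C in 5% CO2, then CellTiter-Glo for 5 min at room temperature before luminescence reading.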

A short description of experiment [2]: Quantitative High-Throughput drug screen in 47 multiple myeloma cell lines against the NCATS MIPE library collection: KMM1_JCRB cell viability assay (AID 1918960). Note: nearly all actives have a fitted effect of over 30% in size. Note: potency is the fitted concentration of half-maximal effect. The method in brief:
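Viability screen: myeloma cells (500/well) incubated 48 h at 37 °C, humidified 5% CO2, with pinned library compounds; CellTiter-Glo added, luminescence read; DMSO wells set 100%, medium-only wells 0%.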

Experiment [3] in a line: Quantitative High-Throughput drug screen in 47 multiple myeloma cell lines against the NCATS MIPE library collection: Karpas417_ECACC cell viability assay (AID 1918961). To be noted: Karpas417 myeloma viability, CellTiter-Glo ATP luminescence, 48 h; viability (% of DMSO): at 45.8 µM (top of the series). The method in brief: (§2)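 Luminescent ATP measurement with CellTiter-Glo gives viability, scaled between DMSO-only wells (100%) and media-only wells (0%). Cells, 500 per well, faced library compounds for 48 hours at 37C.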

The nature of experiment [4]: Quantitative High-Throughput drug screen in 47 multiple myeloma cell lines against the NCATS MIPE library collection: INA6_PLB cell viability assay (AID 1918965; note: nearly all actives have a fitted effect of over 55% in size; note: potency is the fitted concentration of half-maximal effect). In a few lines: as §2
Experiment [5] is described as follows: Quantitative High-Throughput drug screen in 47 multiple myeloma cell lines against the NCATS MIPE library collection: Karpas25_ECACC cell viability assay (AID 1918968; note: nearly all actives have a fitted effect of over 35% in size; note: potency is the fitted concentration of half-maximal effect). In a few lines: (§3)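 Relative luminescence from CellTiter-Glo served as the viability signal, referenced to DMSO-treated (100%) and cell-free medium (0%) controls. Treatment lasted 48 hours at 37C with 500 cells per well.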

A short description of experiment [6]: Quantitative High-Throughput drug screen in 47 multiple myeloma cell lines against the NCATS MIPE library collection: KMS27_JCRB cell viability assay (AID 1918970). Note: nearly all actives have a fitted effect of over 30% in size. Note: potency is the fitted concentration of half-maximal effect. To be noted: KMS27 myeloma cells, CellTiter-Glo ATP viability, 48 h; viability (% of DMSO): at 45.8 µM (top of the series). In a few lines: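 Each line is seeded at 500 cells per well and treated with library compounds for 48 hours under 37 °C, 5% CO2. CellTiter-Glo is then added for 5 min at room temperature before median relative luminescence is recorded.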
(ATP-based viability assays read luminescence as a measure of living cells.)

Experiment [7] in a line: Quantitative High-Throughput drug screen in 47 multiple myeloma cell lines against the NCATS MIPE library collection: KMS12BM_JCRB cell viability assay (AID 1918971). Note: nearly all actives have a fitted effect of over 35% in size. Note: potency is the fitted concentration of half-maximal effect. In a few lines: (§4)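 Steps: seed 500 cells per well; pin-transfer MIPE 4.0 library; incubate 48 h at 37C, 5% CO2, humidified; add CellTiter-Glo, 5 min room temperature; read luminescence.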
A short description of experiment [8]: Quantitative High-Throughput drug screen in 47 multiple myeloma cell lines against the NCATS MIPE library collection: KMS12PE_JCRB cell viability assay (AID 1918972). Note: nearly all actives have a fitted effect of over 30% in size. Note: potency is the fitted concentration of half-maximal effect. The method in brief: as §2
Experiment [9] in a line: Quantitative High-Throughput drug screen in 47 multiple myeloma cell lines against the NCATS MIPE library collection: KMS26_JCRB cell viability assay (AID 1918975). Note: nearly all actives have a fitted effect of over 45% in size. Note: potency is the fitted concentration of half-maximal effect. The method in brief:
as §4

The nature of experiment [10]: Quantitative High-Throughput drug screen in 47 multiple myeloma cell lines against the NCATS MIPE library collection: MOLP8_DSMZ cell viability assay (AID 1918977). Note: nearly all actives have a fitted effect of over 45% in size. Note: potency is the fitted concentration of half-maximal effect. In a few lines:
(§5)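 qHTS format: cells plated (500/well), pin-dosed with MIPE 4.0 compounds, kept 48 h at 37 °C. Readout was CellTiter-Glo luminescence, median RLU.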

Experiment [11] in a line: Quantitative High-Throughput drug screen in 47 multiple myeloma cell lines against the NCATS MIPE library collection: NCIH929_DSMZ cell viability assay (AID 1918978). Note: nearly all actives have a fitted effect of over 35% in size. Note: potency is the fitted concentration of half-maximal effect. The method in brief: as §5
The nature of experiment [12]: Quantitative High-Throughput drug screen in 47 multiple myeloma cell lines against the NCATS MIPE library collection: OCIMY1_PLB cell viability assay (AID 1918979). Note: nearly all actives have a fitted effect of over 35% in size. Note: potency is the fitted concentration of half-maximal effect. In a few lines: as §5
A short description of experiment [13]: Quantitative High-Throughput drug screen in 47 multiple myeloma cell lines against the NCATS MIPE library collection: KHM11_PLB cell viability assay (AID 1918962). The method in brief: as §1
Experiment [14] can be described thus: Quantitative High-Throughput drug screen in 47 multiple myeloma cell lines against the NCATS MIPE library collection: JIM3_ECACC cell viability assay (AID 1918963). In a few lines:
as §1

Experiment [15] in a line: Quantitative High-Throughput drug screen in 47 multiple myeloma cell lines against the NCATS MIPE library collection: JIM1_ECACC cell viability assay (AID 1918964; note: potency is the fitted concentration of half-maximal effect). The method in brief: as §3
A short description of experiment [16]: Quantitative High-Throughput drug screen in 47 multiple myeloma cell lines against the NCATS MIPE library collection: H1112_PLB cell viability assay (AID 1918967). In a few lines:
as §3

The nature of experiment [17]: Quantitative High-Throughput drug screen in 47 multiple myeloma cell lines against the NCATS MIPE library collection: KMS21BM_JCRB cell viability assay (AID 1918974). Note: potency is the fitted concentration of half-maximal effect. The following applies: ATP luminescence, 48 h; viability: at 45.8 µM (top of the series). The method in brief: as §3
The nature of experiment [18]: Quantitative High-Throughput drug screen in 47 multiple myeloma cell lines against the NCATS MIPE library collection: JJN3_DSMZ cell viability assay (AID 1918966; note: nearly all actives have a fitted effect of over 50% in size; note: potency is the fitted concentration of half-maximal effect). The method in brief: as §3
A short description of experiment [19]: Quantitative High-Throughput drug screen in 47 multiple myeloma cell lines against the NCATS MIPE library collection: KMS20_JCRB cell viability assay (AID 1918973). Note: nearly all actives have a fitted effect of over 45% in size. Note: potency is the fitted concentration of half-maximal effect. The method in brief: as §3
Experiment [20] is described as follows: Quantitative High-Throughput drug screen in 47 multiple myeloma cell lines against the NCATS MIPE library collection: MMM1_PLB cell viability assay (AID 1918976). The method in brief: as §5

As to `CC(C)N(CC[C@H](c1ccccc1)c1cc(CO)ccc1O)C(C)C`, the Potency result in experiment [1], in experiment [2], in [3], in experiment [4], in experiment [5] and in experiment [6] was “inactive” each time. For the same molecule, the Potency result in [7], in experiment [8], in experiment [9], in [10], in [11] and in experiment [12] was “inactive” throughout.

For `Nc1ncn([C@@H]2O[C@H](CO)[C@@H](O)[C@@H]2O)c(=O)n1`, the Potency is 4690 nM (active) in experiment [1]; 1180 nM (active) in [2]; 14800 nM (active) in experiment [13]; 4690 nM (active) in experiment [14]; 1480 nM (active) in experiment [15]; 1180 nM (active) in experiment [4]. For the same molecule, the Potency in [16] is 18700 nM (active); in experiment [5], 3320 nM (active); in experiment [6], 9350 nM (active); in experiment [7] it was 8330 nM (active); in experiment [8], 1320 nM (active); in experiment [17] it was 1870 nM (active). Besides, the Potency in [9] was 13200 nM (active); in experiment [11] it was 3720 nM (active); in experiment [12], 14800 nM (active).

As for `C=CC(=O)N1CCc2ccc(-n3c(=O)ccc4cnc5ccc(-c6cnn(C)c6)cc5c43)cc21`, the Potency in experiment [1] was 3720 nM (active); in [2], 833 nM (active); in experiment [13], 526 nM (active); in experiment [14] it was 2960 nM (active); in [15] it was 1870 nM (active); in experiment [4], 235 nM (active). Further, the Potency in [18] is 1050 nM (active); in experiment [16], 1050 nM (active); in experiment [5], 590 nM (active); in experiment [6], 2960 nM (active); in experiment [7] it was 4690 nM (active); in experiment [8], 2960 nM (active). The Potency was 833 nM (active) in [19]; 1320 nM (active) in experiment [9]; 1870 nM (active) in experiment [20]; 590 nM (active) in experiment [10]; 1660 nM (active) in experiment [11]; 1870 nM (active) in [12].

In the case of `O=C(c1ccc(F)cc1)N1CCC[C@H](c2nc(-c3ccc(F)cc3)no2)C1`, the Potency entry in experiment [1], in [2], in experiment [3], in experiment [15], in experiment [4] and in experiment [18] was “inactive” throughout. The Potency entry in experiment [5], in experiment [6], in experiment [8], in experiment [19], in experiment [9] and in [10] was “inactive” each time. Also, the Potency entry in experiment [11] and in experiment [12] was “inactive” throughout.

Take `FC(F)(F)c1ccc(Nc2nc3ccc(Oc4ccnc(-c5ncc(C(F)(F)F)[nH]5)c4)cc3[nH]2)cc1`: the Potency in [1] is 26400 nM (active); in experiment [2] it was 18700 nM (active); in [13] it was 20900 nM (active); in experiment [14], 23500 nM (active); in experiment [15], 11800 nM (active); in experiment [4] it was 18700 nM (active). Further, the Potency is 20900 nM (active) in [5], 23500 nM (active) in experiment [6], 18700 nM (active) in [7] and 14800 nM (active) in experiment [8].

For the molecule `CCc1cnn2c(NCc3ccc[n+]([O-])c3)cc(N3CCCC[C@@H]3CCO)nc12`, the Potency is 33.2 nM (active) in experiment [1]; 14.8 nM (active) in [2]; 18.7 nM (active) in experiment [13]; 26.4 nM (active) in experiment [14]; 14.8 nM (active) in [15]; 23.5 nM (active) in [4]. Moreover, the Potency in [18] is 11.8 nM (active); in experiment [16], 26.4 nM (active); in experiment [6], 18.7 nM (active); in [7] it was 26.4 nM (active); in [8] it was 33.2 nM (active); in experiment [19], 20.9 nM (active). Also, the Potency in experiment [17] was 13.2 nM (active); in experiment [9] it was 18.7 nM (active); in [20], 29.6 nM (active); in [10], 11.8 nM (active); in experiment [11], 23.5 nM (active); in experiment [12], 33.2 nM (active).

Turning to `O=C(C=Cc1ccc(CN(CCO)CCc2c[nH]c3ccccc23)cc1)NO`, the Potency was 148 nM (active) in [1]; 105 nM (active) in experiment [2]; 209 nM (active) in experiment [13]; 332 nM (active) in experiment [14]; 132 nM (active) in experiment [15]; 29.6 nM (active) in experiment [4]. For the same molecule, the Potency is 93.5 nM (active) in experiment [18]; 187 nM (active) in experiment [16]; 59 nM (active) in experiment [5]; 105 nM (active) in experiment [6]; 83.3 nM (active) in experiment [7]; 83.3 nM (active) in [8]. In addition, the Potency in experiment [9] is 105 nM (active); in experiment [20], 66.2 nM (active); in [10], 83.3 nM (active); in experiment [11], 105 nM (active); in experiment [12], 296 nM (active).

Turning to `CC(C)C[C@H](NC(=O)[C@@H](NC(=O)c1cccc(-c2ccccc2)n1)[C@@H](C)O)B(O)O`, the Potency was 14.8 nM (active) in experiment [1]; 7.4 nM (active) in experiment [2]; 18.7 nM (active) in experiment [13]; 37.2 nM (active) in experiment [14]; 10.5 nM (active) in experiment [15]; 1 nM (active) in [4]. Moreover, the Potency in experiment [16] is 33.2 nM (active); in experiment [5], 13.2 nM (active); in [6], 23.5 nM (active); in experiment [7], 37.2 nM (active); in [8], 10.5 nM (active); in experiment [19], 33.2 nM (active). For the same molecule, the Potency was 41.8 nM (active) in experiment [9]; 3720 nM (active) in experiment [20]; 29.6 nM (active) in [10]; 11.8 nM (active) in experiment [11]; 16.6 nM (active) in [12].

As for `Nc1nc(N)c2nc(-c3cccc(O)c3)c(-c3cccc(O)c3)nc2n1`, the Potency is 11800 nM (active) in [1]; 3720 nM (active) in [2]; 3320 nM (active) in [13]; 9350 nM (active) in [14]; 1870 nM (active) in [15]; 2350 nM (active) in experiment [4]. In addition, the Potency in experiment [18] was 18700 nM (active); in experiment [5], 4690 nM (active); in experiment [6], 4180 nM (active); in experiment [8], 13200 nM (active); in experiment [19], 7430 nM (active); in [17] it was 7430 nM (active). Also, the Potency in experiment [20] was 20900 nM (active); in experiment [10] it was 26400 nM (active); in experiment [11] it was 4180 nM (active).

As to `CCS(=O)(=O)Nc1ccc2[nH]c(O)c(C(=Nc3ccc(CN4CCCCC4)cc3)c3ccccc3)c2c1`, the Potency in experiment [1] was 1480 nM (active); in experiment [2], 3720 nM (active); in experiment [13], 418 nM (active); in experiment [14], 209 nM (active); in [15], 59 nM (active); in experiment [4], 469 nM (active). The Potency in experiment [18] is 743 nM (active); in experiment [16], 4690 nM (active); in experiment [5] it was 235 nM (active); in experiment [6] it was 132 nM (active); in [7], 13200 nM (active); in experiment [8] it was 148 nM (active). In addition, the Potency was 296 nM (active) in experiment [19]; 469 nM (active) in experiment [9]; 209 nM (active) in experiment [20]; 105 nM (active) in experiment [11]; 5900 nM (active) in experiment [12].
